BAZ2B block = qHTS Assay for Inhibitors of BAZ2B; AlphaScreen BAZ2B-H3K14Ac peptide displacement; Potency, µM (series often up to 114 µM), actives largely listed as inhibitors; 360,000 tested, 4.4% active; AID 504333, 2011; note: nearly all actives have a fitted effect of over 60% in size
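BAZ2B (50 nM) with biotin-H3(5-23)K14Ac peptide (50 nM) in PBS pH 7.4, 0.01% Tween-20, preformed 30 min, then compound 30 min at room temperature; top concentration 110uM. AlphaScreen streptavidin donor/nickel chelate acceptor beads (10 ug/mL final), 20 min dark, signal read.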
PI5P4K alpha inh = qHTS for Inhibitors of phosphatidylinositol 5-phosphate 4-kinase (PI5P4K); max response, %; AID 652105, 2013; 330,000 tested, 1.2% active; PI5P4Kalpha enzyme, ADP-Glo luminescence, 60 min; hits give low values; Phosphatidylinositol 5-phosphate 4-kinase type-2 alpha (Homo sapiens), P48426; active = max response of -50% or lower; inconclusive = between -30% and -50%; inactive = -30% or higher; note: value at the top dose of about 77 µM
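Luminescence from ADP-Glo served as readout of PI5P4Kalpha activity in a qHTS format. Reaction: enzyme, substrate, compound, ATP at 5 microM final, 60 min at RT.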
G9a inh = qHTS Assay for Inhibitors of Histone Lysine Methyltransferase G9a | Potency, µM (titrated, usually from 102 µM), hits mostly inhibitors | G9a H3K9 monomethylation, AlphaScreen, 2 h | AID 504332, 2011 | Histone-lysine N-methyltransferase EHMT2 (Homo sapiens), Q96KQ7 | 350,000 tested, 8.8% active; note: nearly all actives have a fitted effect of over 75% in size
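Enzyme 20 nM + cpd, 15 min RT; add b-H3K9 pep 500 nM / SAM 20 uM; 2 h RT; anti-H3K9me1 Ab 0.5 ug/mL + SA donor / anti-rabbit acceptor beads 20 ug/mL each, 10 min; AlphaScreen read.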
JMJD2A Tudor inh = qHTS Assay for Inhibitors of JMJD2A-Tudor Domain | Lysine-specific demethylase 4A (Homo sapiens), O75164 | AlphaScreen JMJD2A-Tudor / H3K4me3 peptide binding | Potency, µM (titrated, usually from 114 µM), most hits filed as inhibitors | 390,000 tested, 4.4% active | AID 504339, 2011; note: nearly all actives have a fitted effect of over 50% in size
Target sequence (O75164 whole entry, looked up, the tested form may be a part): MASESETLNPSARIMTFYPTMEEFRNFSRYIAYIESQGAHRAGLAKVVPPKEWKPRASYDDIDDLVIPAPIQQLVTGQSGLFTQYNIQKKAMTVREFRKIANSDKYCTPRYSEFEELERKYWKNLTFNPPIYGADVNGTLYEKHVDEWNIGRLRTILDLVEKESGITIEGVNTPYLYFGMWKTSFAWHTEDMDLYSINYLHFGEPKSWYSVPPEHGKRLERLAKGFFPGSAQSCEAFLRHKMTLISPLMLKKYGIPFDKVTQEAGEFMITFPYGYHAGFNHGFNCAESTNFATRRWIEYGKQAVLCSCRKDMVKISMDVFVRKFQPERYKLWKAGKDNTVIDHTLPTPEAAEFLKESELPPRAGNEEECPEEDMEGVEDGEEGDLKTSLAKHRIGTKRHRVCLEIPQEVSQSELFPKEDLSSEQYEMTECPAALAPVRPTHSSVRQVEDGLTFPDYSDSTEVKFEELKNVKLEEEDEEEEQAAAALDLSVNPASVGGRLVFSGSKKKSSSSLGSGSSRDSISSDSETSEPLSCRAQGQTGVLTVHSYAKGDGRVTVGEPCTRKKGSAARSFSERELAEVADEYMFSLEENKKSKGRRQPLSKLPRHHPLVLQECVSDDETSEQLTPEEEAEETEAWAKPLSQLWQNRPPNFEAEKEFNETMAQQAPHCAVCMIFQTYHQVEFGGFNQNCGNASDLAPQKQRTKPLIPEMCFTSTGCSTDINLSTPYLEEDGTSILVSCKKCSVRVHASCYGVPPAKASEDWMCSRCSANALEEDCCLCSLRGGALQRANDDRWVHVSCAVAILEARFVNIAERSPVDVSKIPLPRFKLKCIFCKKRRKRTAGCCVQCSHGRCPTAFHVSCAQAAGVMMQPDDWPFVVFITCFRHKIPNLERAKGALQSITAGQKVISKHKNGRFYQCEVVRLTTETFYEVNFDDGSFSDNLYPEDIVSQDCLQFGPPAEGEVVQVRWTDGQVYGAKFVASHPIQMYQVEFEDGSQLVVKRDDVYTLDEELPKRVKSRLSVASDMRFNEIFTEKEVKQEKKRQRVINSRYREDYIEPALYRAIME
PLK1 PBD inh = qHTS for Inhibitors of PLK1-PDB (polo-like kinase 1 - polo-box domain): Primary Screen. AID 720504, 2013. Serine/threonine-protein kinase PLK1 (Homo sapiens), P53350. Potency, µM, most hits filed as inhibitors. 360,000 tested, 2.8% active. Plk1 PBD binding of FITC phosphopeptide, fluorescence polarization; note: series mostly up to about 57 µM; nearly all actives have a fitted effect of over 65% in size
HP1b chromo inh = HTS for Inhibitors of HP1-beta Chromodomain Interactions with Methylated Histone Tails. AlphaScreen HP1-beta / biotin-H3K9me3 peptide binding. Chromobox protein homolog 1 (Homo sapiens), P83916. AID 540317, 2011. Potency, µM (doses to about 114 µM), actives largely listed as inhibitors. 390,000 tested, 0.56% active; note: nearly all actives have a fitted effect of over 70% in size
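HP1-beta protein (50 nM final) preincubated 30 min at room temperature with biotinylated H3(1-18)K9me3 peptide (50 nM) in PBS pH 7.4, 0.01% Tween-20, then compound added for 30 min. AlphaScreen streptavidin donor/nickel chelate acceptor beads (10 ug/mL final), 30 min dark, luminescence read.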
Hits are given with their value; n = inactive; u = inconclusive; x = no result shown; ! = a repeat was not active; [ ] = dose if it differs, or a comment. A selection: hits, their analogues and other compounds. The true share with any hit is near 12%. Unless noted, calls come from the whole dose curve; as a rule, active = well fitted curve in the direction sought with a large enough effect; inconclusive = small, poorly fitted or top-dose-only effect, or another doubt; inactive = no such curve, though single readings can be large; an effect the other way counts as inactive or inconclusive.

SMILES	BAZ2B block	PI5P4K alpha inh	G9a inh	JMJD2A Tudor inh	PLK1 PBD inh	HP1b chromo inh
CC(C(=O)N1CCOCC1)N1C(=O)c2cccc3cccc(c23)C1=O (stereo not drawn)	n	n	u	n	n	n
CCOC(=O)c1c(NC(=O)c2cc(C(C)C)on2)sc(C(C)=O)c1C	n	n	7.94µM!	n	n	n
CCCCOC(=O)c1ccc(NC(=O)c2cc3c(=O)n4cccc(C)c4nc3s2)cc1	n	x	n	n	x	n
O=S(=O)(Nc1ccc2c(c1)nc1n2CCN(Cc2ccccc2)C1)c1ccc(Cl)cc1	x	n	10µM	n	n	n
CCCC(=O)Nc1nnc(SCc2cc(=O)c3ccc(C)cc3[nH]2)s1	n	x	n	n	x	n
COc1cccc(NC(=O)CSc2nnc(NC(=O)C3CC3)s2)c1	n	n	u	n	n	n
Cc1cc(=O)n2c(C(=O)Nc3ccc(Br)cc3)c(C(=O)Nc3ccccc3)sc2n1	n	x	n	n	x	n
Cc1nc2ccc(S(=O)(=O)N3CCCCC3)cc2s1	n	n	n	n	n	n
Cc1ccc(S(=O)(=O)c2c(N)n(CCCN(C)C)c3nc4ccccc4nc23)cc1	n	n	n[12.7 µM]	n	n	n
COc1ccccc1-c1noc(CCC(=O)Nc2cccc(C)c2)n1	n	n	35µM	n	n	n
C(=C\c1ccccc1)/CN1CCN(Cc2ccc3c(c2)OCO3)CC1	50µM	n	x	1.3µM	n	u
S=c1[nH]ccn1Cc1ccccc1	n	n	6.3µM	14µM	30µM	n
O=C(CSc1ccc2nnc(-c3cccnc3)n2n1)NCc1ccc2c(c1)OCO2	n	n	u	56µM	n	n
COc1ccc(Br)c(C(=O)N2CCN(S(=O)(=O)c3cccs3)CC2)c1	89.1µM	n	n	n	n	n
CC(=O)NC(NC(=S)Nc1ccc(C)cc1C)C(Cl)(Cl)Cl (stereo not drawn)	n	n	45µM	n	u	n
CCOC(=O)C1CCN(Cc2cc(C(C)(C)C)c(O)c(C(C)(C)C)c2)CC1	n	n	56.2µM	n	u	n
COc1ccc(NC2=C3CC(C)CC=C3N(c3ccc(OC)cc3)C2=O)cc1 (stereo not drawn)	n	n	u	n	n	n
N#CC(C#N)=C(N)/C(C#N)=C/c1cc(O)c(O)c(O)c1	11µM	-67	5.6µM	18µM	n	18µM
Cc1ccc(S(=O)(=O)N/N=C\c2cc([N+](=O)[O-])ccc2Cl)cc1	n	x	2.82µM	n	n	n
O=C(Nc1ccc(F)cc1Cl)C1=COCCO1	n	n	n	n	n	n
Cc1ccc(F)c(S(=O)(=O)NC(=O)C2(C)CCN2C(=O)c2sccc2C)c1 (stereo not drawn)	x	n	x	x	n	x
Cc1ccc2oc(Nc3nc(C)c(C)c(C)n3)nc2c1	n	n	n	n	n	n
Cc1ccc(NC(=S)NCC2CCN(C(C)c3ccccc3)C2)cc1 (stereo not drawn)	n	n	50µM	n	u	n
COc1ccc(N2C(=O)C(=O)/C(=C(/O)c3ccc(C)cc3)C2c2cccnc2)cc1 (stereo not drawn)	56µM	n	u	u	n	n
CCN1CCCC1CNC(=O)c1cc2c(-c3ccc(Cl)cc3)nn(C)c2s1 (stereo not drawn)	n	n	79µM	n	n	n
SMILES	BAZ2B block	PI5P4K alpha inh	G9a inh	JMJD2A Tudor inh	PLK1 PBD inh	HP1b chromo inh
N#C/C(=C/c1cn(-c2ccccc2)nc1-c1cccc(S(=O)(=O)N2CCOCC2)c1)C(=O)NCc1ccco1	n	n	n	n	n	n
CCOc1c(CNCCSc2nnnn2C)cccc1OC	n	x	n	n	x	n
O=C(Nc1ccccc1[N+](=O)[O-])c1nc[nH]c1C(=O)NCCO	56µM	n	14µM	u	n	n
CN(C)S(=O)(=O)c1cccc(NC(=S)Nc2cc(Cl)cc(Cl)c2)c1	n	n	u	n	u	n
O=[N+]([O-])c1cccc(S(=O)(=O)Nc2cccc(-c3ccc(N4CCOCC4)nn3)c2)c1	n	n	10µM	n	n	n
CCc1ccc2[nH]c(=O)c(CN(Cc3cccs3)Cc3nnnn3Cc3ccccc3)cc2c1	x	x	x	n	x	n
CC1CCCCN1CCCNC(=O)Cn1c(=O)c2cccn2c2ccccc21 (stereo not drawn)	n	n	n	n	n	n
Cc1cccc(CCNC(=O)CC2C(=O)NCCN2Cc2ccccc2C)n1 (stereo not drawn)	n	n	50µM	n	n	n
C=CCN(c1ccc(C(=O)Nc2ccc(NC(C)=O)cc2)cc1)S(C)(=O)=O	n	u	n	14µM	21µM	n
CC(C)C(NC(=O)c1cccs1)C(=O)NC1CCCCC1 (stereo not drawn)	n	n	x	n	n	n
CC(C)C[C@@H]1NC(=O)[C@H](Cc2ccc(O)cc2)NC(=O)c2cc([N+](=O)[O-])cc(I)c2NCCC[C@@H](C(N)=O)NC1=O	u	n	71µM	n	n	n
COc1ccccc1CNS(=O)(=O)c1ccc2c(c1)NC(=O)CC(=O)N2	n	x	n	n	x	n
N#Cc1cccc(NC(=O)N2CCC3(CC2)CCN(C(=O)c2cccc(F)c2)CC3)c1	x	x	n[12.7 µM]	x	x	x
CCc1cc(/C(Cc2ccc3ccccc3n2)=N\O)c(O)cc1O	u	n	n	u	n	n
COc1ccc(NC(=O)CSC2=Nc3ccccc3C3=NC(CCC(=O)NCc4ccco4)C(=O)N23)cc1 (stereo not drawn)	n	x	n	n	x	n
Cc1cccc(NC(=O)Nc2c(C)n(C)n(-c3ccccc3)c2=O)c1	n	n	n[0.501 µM]	u	24µM	n
COc1ccc(C(=O)OCC(=O)c2ccc(Br)s2)c(OC)c1	n	n	n	n	n	n
C/C(=N\Nc1ccc([N+](=O)[O-])cc1[N+](=O)[O-])C(C)(C)C(C(=O)O)C(=O)O	u	n	u	22µM	n	n
CC(=O)Nc1ccc(C23CC4CC(CC(C4)C2)C3)cc1	n	n	u	n	n	n
O=C(N/N=C/C(Br)=C/c1ccccc1)c1cnccn1	n	n	n	n	n	n
C/C(CCC(C)C)=N\NS(=O)(=O)c1ccc(C)c([N+](=O)[O-])c1	n	n	13µM	n	u	n
Cc1cc(C=O)c(C)n1-c1ccc(N2CCCCC2)c([N+](=O)[O-])c1	40µM	n	13µM	35µM	n	u
